PubChem BioAssay (NCI)
Several values for one entry are separate records, joined by “and”; a condition that tells them apart may be missing. Equal values may be shown once. This is part of a sample that, as a whole, favours compounds with a hit. Of some 79,000 tested, about 15% had one in any assay. Some compounds were tested as several samples or in several runs, with calls that do not always agree. Activity calls are given as the source filed them. No stated cut-off is given here; in the data, active means growth inhibition above about 70%; inactive means the rest.

What was measured:
[1] = NCI Yeast Anticancer Drug Screen. Data for the rad50 strain (AID 155);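 further: 0% = growth of vehicle-only cultures of the same strain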; details: S. cerevisiae rad50 strain growth inhibition, stronger effect = higher value
In short: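 Yeast carrying a defined DNA repair defect were exposed to test compounds, and growth was compared with vehicle-treated controls to give percent inhibition.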

[2] = NCI Yeast Anticancer Drug Screen. Data for the mec2-1 strain (AID 157); details: S. cerevisiae mec2-1 strain, stronger effect = higher value
In short: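 Test agents were screened against the mec2-1 yeast strain, with defined DNA repair or cell cycle alteration. Growth was scored as inhibition against vehicle-only controls.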

[3] = NCI Yeast Anticancer Drug Screen. Data for the sgs1 mgt1 strain (AID 161);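 further: 0% = growth of cultures given vehicle only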; details: S. cerevisiae sgs1 mgt1 strain, stronger effect = higher value
In short: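 Inhibition of yeast growth, normalised to vehicle-treated controls, is reported for a strain bearing genetic alterations in DNA damage repair.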

[4] = NCI Yeast Anticancer Drug Screen. Data for the cln2 rad14 strain (AID 165);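 further: 0% = growth equal to vehicle treated cultures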; details: S. cerevisiae cln2 rad14 strain, stronger effect = higher value
In short: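 Growth of compound-exposed yeast (cln2 rad14 genotype) measured and expressed as inhibition relative to vehicle.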

[5] = NCI Yeast Anticancer Drug Screen. Data for the bub3 strain (AID 167); details: S. cerevisiae bub3 mutant strain, stronger effect = higher value
In short: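 Compounds were applied to a genetically altered yeast strain carrying a cell-cycle control defect. Growth inhibition was scored against vehicle-treated controls.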

[6] = NCI Yeast Anticancer Drug Screen. Data for the mlh1 rad18 strain (AID 175); details: S. cerevisiae mlh1 rad18 strain growth inhibition, stronger effect = higher value
In short: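 In this whole-cell yeast screen, a strain with altered DNA damage repair is challenged with compound, and its growth is measured against matched vehicle-treated controls.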

[7] = at 5.0 µM (retest, dose inferred, filed as 0.5)
[8] = at 50.0 µM (retest, dose inferred, filed as 5.0)

| Compound | growth inhibition [1, 7] | growth inhibition [1, 8] | growth inhibition ([1]; at 50.0 µM) | growth inhibition [2, 7] | growth inhibition [2, 8] | growth inhibition ([2]; at 50.0 µM) | growth inhibition [3, 7] | growth inhibition [3, 8] | growth inhibition ([3]; at 50.0 µM) | growth inhibition [4, 7] | growth inhibition [4, 8] | growth inhibition ([4]; at 50.0 µM) | growth inhibition [5, 7] | growth inhibition [5, 8] | growth inhibition ([5]; at 50.0 µM) | growth inhibition [6, 7] | growth inhibition [6, 8] | growth inhibition ([6]; at 50.0 µM) |
| --- | --- | --- | --- | --- | --- | --- | --- | --- | --- | --- | --- | --- | --- | --- | --- | --- | --- | --- |
| C=CCC(O)c1ccc(C(C)C)cc1 (stereo not given) | 3% (inactive) | 7% (inactive) | 18.9% (inactive) and -7.9% (inactive) | 1% (inactive) | -3% (inactive) | -7.55% (inactive) and -1.05% (inactive) | -2% (inactive) | 1% (inactive) | -5.65% (inactive) and 13.1% (inactive) | -3% (inactive) | 0% (inactive) | -5% (inactive) and 16.4% (inactive) | 10% (inactive) | 16% (inactive) | -2.85% (inactive) and -2.2% (inactive) | 0% (inactive) | 7% (inactive) | 15.4% (inactive) and -13.9% (inactive) |
| c1ccc(N=c2cnc3c(ccc4ccccc43)o2)cc1 | 97% (active) | 93% (active) | 93.5% (active) | 97% (active) | 96% (active) | 95.5% (active) | 96% (active) | 95% (active) | 94.2% (active) | 99% (active) | 98% (active) | 98.6% (active) | 64% (inactive) | 84% (active) | 79.2% (active) | 97% (active) | 96% (active) | 96.8% (active) |
| O=C(O)c1c2ccccc2nc2[nH]c(=O)[nH]c(=O)c12 | -1% (inactive) | -3% (inactive) | 3.3% (inactive) and 23.4% (inactive) | -2% (inactive) | -2% (inactive) | -5.05% (inactive) and 33.4% (inactive) | -6% (inactive) | -3% (inactive) | -4.45% (inactive) and 24.3% (inactive) | 0% (inactive) | 6% (inactive) | 62.9% (inactive) and -0.85% (inactive) | -1% (inactive) | -5% (inactive) | 7.1% (inactive) and 34% (inactive) | 0% (inactive) | -4% (inactive) | -1.9% (inactive) and 15.7% (inactive) |
| CCCCCCCCCCSC(=N)N | -141% (inactive) and 19% (inactive) | 82% (active) and 91% (active) | 52.9% (inactive) and 95.7% (active) | -48% (inactive) and -3% (inactive) | 71% (active) and 86% (active) | 49.8% (inactive) and 89.2% (active) | -54% (inactive) and 22% (inactive) | 90% (active) and 95% (active) | 52.5% (inactive) and 96.5% (active) | -50% (inactive) and 8% (inactive) | 49% (inactive) and 62% (inactive) | 57.5% (inactive) and 57.2% (inactive) | -47% (inactive) and 22% (inactive) | 84% (active) and 92% (active) | 52.5% (inactive) and 94.3% (active) | -134% (inactive) and 1% (inactive) | 79% (active) and 90% (active) | 52% (inactive) and 92.1% (active) |
| CC1C[C@]2(C)C(=O)Nc3ccccc3[C@@H]2Nc2ccccc21 (stereo not given in full) | 6% (inactive) | 36% (inactive) | 91.1% (active) | 10% (inactive) | 30% (inactive) | 93.8% (active) | 22% (inactive) | 14% (inactive) | 93.2% (active) | -6% (inactive) | 57% (inactive) | 89.5% (active) | 20% (inactive) | 73% (active) | 91.5% (active) | 16% (inactive) | 43% (inactive) | 89.2% (active) |
| CC(=O)OCC1OC(n2c(C)c(C(C)=O)c(-c3ccco3)c(C#N)c2=S)C(OC(C)=O)C(OC(C)=O)C1OC(C)=O (stereo not given) | -7% (inactive) | -3% (inactive) | -9.45% (inactive) and 32.2% (inactive) | 2% (inactive) | 1% (inactive) | -26.9% (inactive) and 56.2% (inactive) | 2% (inactive) | 13% (inactive) | -4.95% (inactive) and 74.4% (active) | 6% (inactive) | 22% (inactive) | -13.6% (inactive) and 40.8% (inactive) | -4% (inactive) | 9% (inactive) | -25.4% (inactive) and 42.4% (inactive) | -29% (inactive) | 12% (inactive) | 3.55% (inactive) and 45% (inactive) |
| CCN1CCC(O)(/C=C/c2ccc(C)cc2)C(C(=O)/C=C/c2ccc(C)cc2)C1 (stereo not given) | 20% (inactive) | 98% (active) | 90.1% (active) | 15% (inactive) | 99% (active) | 91.4% (active) | -29% (inactive) | 99% (active) | 91.2% (active) | 9% (inactive) | 99% (active) | 91.8% (active) | 14% (inactive) | 99% (active) | 90.6% (active) | 24% (inactive) | 98% (active) | 92.7% (active) |
| O=C(COc1ccc(Cl)cc1Cl)Nc1cccc(C(F)(F)F)c1 | -4% (inactive) | -3% (inactive) | -4.5% (inactive) | -18% (inactive) | -25% (inactive) | 7.95% (inactive) | -3% (inactive) | -2% (inactive) | 9.65% (inactive) | -3% (inactive) | -13% (inactive) | 41.9% (inactive) | 12% (inactive) | 0% (inactive) | 1% (inactive) | 1% (inactive) | 10% (inactive) | -0.4% (inactive) |
| CC1=CC(C)=Nc2ccc(Cl)cc2N1 | -2% (inactive) | 9% (inactive) | -1.1% (inactive) and 52% (inactive) | 2% (inactive) | 2% (inactive) | 11.4% (inactive) and 2.6% (inactive) | -4% (inactive) | -1% (inactive) | -5.1% (inactive) and 41% (inactive) | 1% (inactive) | 7% (inactive) | -15.9% (inactive) and -11.8% (inactive) | -2% (inactive) | -7% (inactive) | -2.9% (inactive) and 21.6% (inactive) | -2% (inactive) | 7% (inactive) | 9.35% (inactive) and 75.1% (active) |
| Oc1ccc(N=Nc2ccccn2)c(O)c1 | -174% (inactive) and 98% (active) | 94% (active) and 98% (active) | 98.5% (active) and 88.8% (active) | -53% (inactive) and 99% (active) | 97% (active) and 99% (active) | 98.5% (active) and 90.5% (active) | -67% (inactive) and 19% (inactive) | 94% (active) and 97% (active) | 98.2% (active) and 91.2% (active) | -66% (inactive) and 42% (inactive) | 94% (active) and 98% (active) | 96% (active) and 86.2% (active) | -67% (inactive) and 42% (inactive) | 96% (active) | 97.5% (active) and 89.8% (active) | -127% (inactive) and 100% (active) | 95% (active) and 99% (active) | 98.4% (active) and 89% (active) |
| O=[N+]([O-])c1cc([N+](=O)[O-])c2ccccc2c1NS(=O)(=O)/C=C/c1ccccc1 | 5% (inactive) | 54% (inactive) | 53% (inactive) | 8% (inactive) | 64% (inactive) | 70.7% (active) | 16% (inactive) | 47% (inactive) | 49% (inactive) | 10% (inactive) | 77% (active) | 50.4% (inactive) | 2% (inactive) | 42% (inactive) | 16.3% (inactive) | 7% (inactive) | 71% (active) | 44.5% (inactive) |
| CCCCC(O)CC (stereo not given) | -6% (inactive) | 0% (inactive) | -10% (inactive) and 9.8% (inactive) | -8% (inactive) | -3% (inactive) | -42.2% (inactive) and 12.4% (inactive) | -2% (inactive) | 1% (inactive) | 11.6% (inactive) and 27.9% (inactive) | -3% (inactive) | -1% (inactive) | 4.65% (inactive) and 48.2% (inactive) | -6% (inactive) | 0% (inactive) | -5.95% (inactive) and 1.55% (inactive) | -4% (inactive) | 0% (inactive) | 0.4% (inactive) and -1.7% (inactive) |
| CC1=CC(=Nc2ccc(N(C)C)cc2)C=CC1=O | 1% (inactive) | 7% (inactive) | -4.05% (inactive) and 78.8% (active) | -5% (inactive) | 2% (inactive) | 10.2% (inactive) and 46.4% (inactive) | 1% (inactive) | 7% (inactive) | 21.9% (inactive) and 84.1% (active) | -3% (inactive) | -6% (inactive) | -4.55% (inactive) and 33.5% (inactive) | -1% (inactive) | -9% (inactive) | -7% (inactive) and 21.4% (inactive) | -3% (inactive) | 9% (inactive) | 16.4% (inactive) and 66.2% (inactive) |
| COc1cccc(OCCC#N)c1 | 2% (inactive) | 27% (inactive) | -6.7% (inactive) and 72.8% (active) | -1% (inactive) | 0% (inactive) | 4.05% (inactive) and 4.85% (inactive) | -1% (inactive) | 12% (inactive) | -5.2% (inactive) and 31.4% (inactive) | -7% (inactive) | -1% (inactive) | -34.8% (inactive) and 20.4% (inactive) | -6% (inactive) | -5% (inactive) | -8.35% (inactive) and -22.1% (inactive) | 4% (inactive) | 19% (inactive) | -1.9% (inactive) and 44.9% (inactive) |
| O=[N+]([O-])c1ccc(Cl)c(C2CC(c3cccc4ccccc34)=Nc3ccccc3S2)c1 (stereo not given) | 0% (inactive) | 0% (inactive) | 31.1% (inactive) | 0% (inactive) | 2% (inactive) | 83% (active) | 2% (inactive) | 12% (inactive) | 30.6% (inactive) | -1% (inactive) | 0% (inactive) | 43.2% (inactive) | 2% (inactive) | 7% (inactive) | 35.2% (inactive) | -1% (inactive) | 6% (inactive) | 58.3% (inactive) |
